# According to PubChem BioAssay:
# Active and inactive are the calls of the source.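 Rule for the calls, unless noted: active = fluorescence slope after compound addition differing from the mean of all screened samples at 99.7% confidence, in either direction; inactive = the rest.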
# Columns and labels:
# [1] = inhibitors of TNFa-induced NFkB p65 translocation, primary screen, imaging, HUVEC, MLSMR starter and 10KST1 sets (AID 438;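 active = inhibition above 20% together with a positive visual image hit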;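 note: compound added about 3h40 before a 20 min TNFalpha stimulation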;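 for inhibition: signal is the nuclear over cytoplasmic p65 intensity ratio per well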); details: HUVEC TNFa-induced p65 nuclear translocation; cell count: measured here: nuclei count (cytotoxicity indicator), at 2.08 µM; inhibition: at 2 µM, stronger effect = higher value, 0% TNFa-plus-vehicle, 100% no-TNFa wells
# [2] = reduction of polyQ htt aggregates in cells – imaging, exon1htt(103Q)mCFP cells, high-content imaging, primary screen (AID 483;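 active = visual image review flags a hit and inhibition of aggregation exceeds 20%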;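 note: compound exposure lasted 3 days before fixation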;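 for nuclei count: percent of the per-plate median nuclei count of sample wells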); details: exon1htt(103Q)mCFP cell line, aggregate imaging, at 2 µM; inhibition of aggregation: stronger effect = higher value; nuclei count: measured here: cell count, toxicity
# [3] = endothelial E-selectin expression blockers – imaging, HUVEC, immunofluorescence, MLSMR starter and 10KST1 sets, primary screen (AID 487;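 active = visually confirmed hit in the image check and inhibition above 20%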;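 for inhibition: signal is fraction of cell area covered by stained E-selectin grains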;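 for nuclei count: 100% = median nuclei count of all wells on the same plate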); details: HUVEC TNFalpha-induced E-selectin immunofluorescence imaging, at 2 µM; inhibition: stronger effect = higher value; nuclei count: measured here: cell number, toxicity
# [4] = biological target: Voltage-gated potassium channel subunit beta-2 (Rattus norvegicus) (UniProt P62483); assay: inhibitors of rat Kvbeta2 reductase activity – biochemical, NADPH fluorescence, primary screen (AID 622;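 active = fluorescence slope higher than the sample average by over 3 SD, cut at about -0.22 in these data, passing the limit was not always enough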;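 note: slope of raw intensity against log time taken from 70 to 1610 s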); details: recombinant KvBeta, 4-cyanobenzaldehyde reduction, at 10 µM, stronger effect = higher value
# Sequence of Voltage-gated potassium channel subunit beta-2 (Rattus norvegicus) (P62483 whole entry, looked up): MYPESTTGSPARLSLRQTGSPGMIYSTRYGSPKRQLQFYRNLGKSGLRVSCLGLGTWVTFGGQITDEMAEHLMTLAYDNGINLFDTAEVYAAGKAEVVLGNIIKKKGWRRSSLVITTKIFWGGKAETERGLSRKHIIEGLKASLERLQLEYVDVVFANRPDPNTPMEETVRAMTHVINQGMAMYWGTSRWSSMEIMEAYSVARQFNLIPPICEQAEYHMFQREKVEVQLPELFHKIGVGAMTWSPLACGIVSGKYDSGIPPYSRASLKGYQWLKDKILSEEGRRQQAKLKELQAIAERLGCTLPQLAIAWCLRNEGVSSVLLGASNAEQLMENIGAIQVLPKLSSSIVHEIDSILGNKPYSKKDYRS
# [5] = biological target: Voltage-gated potassium channel subunit beta-2 (Rattus norvegicus) (UniProt P62483); assay: enhancers of rat Kvbeta2 NADPH turnover – biochemical, NADPH fluorescence, primary screen (AID 623;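 active = NADPH fluorescence slope more negative than the mean of all samples by about 3 SD, 99.7% confidence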;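 note: fluorescence intensity change per second fitted from 20 to 320 s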); details: Recombinant KvBeta, NADPH fluorescence decrease slope, 10 min; at 10 µM; stronger effect = lower value
# [6] = biological target: Alpha-2C adrenergic receptor (Homo sapiens) (UniProt P18825); assay: compounds altering alpha2C-coupled GIRK flux – cell-based, HEK293 alpha2C/GIRK1/2, thallium flux, primary screen (AID 624); details: thallium flux BTC fluorescence, at 10 µM, actives lie on both sides;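 note: slope of fluorescence ratio to pre-addition baseline per second over 15 to 24 s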
# Sequence of Alpha-2C adrenergic receptor (Homo sapiens) (P18825 whole entry, looked up): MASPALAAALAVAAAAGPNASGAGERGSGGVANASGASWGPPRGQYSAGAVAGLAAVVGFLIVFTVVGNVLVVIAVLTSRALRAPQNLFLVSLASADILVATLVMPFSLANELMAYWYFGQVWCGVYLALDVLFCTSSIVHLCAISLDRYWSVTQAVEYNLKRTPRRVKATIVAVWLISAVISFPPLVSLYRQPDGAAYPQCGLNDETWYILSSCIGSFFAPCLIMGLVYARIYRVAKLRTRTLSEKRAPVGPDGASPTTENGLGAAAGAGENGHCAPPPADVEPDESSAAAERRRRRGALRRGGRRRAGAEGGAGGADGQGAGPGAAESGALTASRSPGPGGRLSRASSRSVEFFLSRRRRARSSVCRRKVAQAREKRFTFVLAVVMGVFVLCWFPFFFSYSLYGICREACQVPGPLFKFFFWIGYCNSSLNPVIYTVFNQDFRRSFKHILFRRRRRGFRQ
# [7] = blockers of RIG-like receptor reporter activation – cell-based, Sendai virus stimulus, luciferase, 10K MLSCN set, TLR/RLR signaling modifier project, primary screen (AID 602276;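 active = inhibition at or above 50% at 10 µM; inactive = inhibition below 50%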;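 note: firefly luciferase from ISG56 promoter only with Renilla not read in this screen; 0% = Sendai virus plus DMSO and 100% = medium plus DMSO without virus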); details: HEK293 RL24 IRF3 luciferase reporter, at 10 µM, stronger effect = higher value
# [8] = TLR3 IRF3 reporter activation blockers – cell-based, poly I:C stimulus, luciferase, 10K MLSCN set, primary screen (AID 602277;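 active = inhibition of the reporter signal at or above 50%; inactive = inhibition below 50%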); details: HEK293-TLR3 RL24 IRF3 luciferase reporter, at 10 µM, stronger effect = higher value
SMILES,cell count [1],inhibition [1],inhibition of aggregation [2],nuclei count [2] [%],inhibition [3],nuclei count [3] [%],fluorescence slope [4],NADPH fluorescence slope [5],slope [6],inhibition [7],inhibition [8]
C(#Cc1ccccc1)Cn1nnc2ccccc21,288,18% (inactive),11.6% (inactive),73.2,-5% (inactive),103,-0.336 (inactive),-2.1e-05 (inactive),0.00582 (inactive),-41.6% (inactive),-170% (inactive)
CN(C(=O)c1ccc(S(=O)(=O)NC2CCCC2)cc1)C1CCCCC1,685,2% (inactive),-3.6% (inactive),103,-141% (inactive),117,-0.455 (inactive),1.5e-05 (inactive),0.0047 (inactive),-13.3% (inactive),-0.726% (inactive)
O=C1CCN(C(=O)c2ccccc2)C2CCCCC12 (stereo not drawn),511,-8.7% (inactive),4.4% (inactive),41.3,19.1% (inactive),81.9,-0.408 (inactive),1.6e-05 (inactive),0.00412 (inactive),-7.18% (inactive),15.9% (inactive)
CCc1ccccc1NC(=O)C(CC)Sc1nc2cc3c(cc2c(=O)n1Cc1ccco1)OCO3 (stereo not drawn),486,9.8% (inactive),-21.1% (inactive),115,-3.3% (inactive),105,-0.494 (inactive),-1.8e-05 (inactive),0.00667 (inactive),16.3% (inactive),22.3% (inactive)
CN1CCN(S(=O)(=O)c2ccc(NC(=O)Nc3cccc(Cl)c3)cc2)CC1,468,0.3% (inactive),-4.4% (inactive),91.8,36.5% (inactive),114,-0.614 (inactive),-3e-05 (inactive),0.00476 (inactive),-1.37% (inactive),-11.1% (inactive)
COc1ccc(CCNC(=O)CC2COc3ccccc3O2)cc1OC (stereo not drawn),611,-7.2% (inactive),25% (inactive),115,-28.9% (inactive),115,-0.619 (inactive),2.1e-05 (inactive),0.00334 (inactive),19.4% (inactive),20.3% (inactive)
CC(=O)Nc1ccc(-c2nn[nH]n2)cc1Cl,630,-10.7% (inactive),-3% (inactive),69.9,0.8% (inactive),97.8,-0.546 (inactive),-2.3e-05 (inactive),0.00431 (inactive),13.2% (inactive),12.5% (inactive)
O=C(CSc1nnc(-c2cnccn2)n1Cc1ccco1)c1ccc(Cl)cc1,287,16.6% (inactive),-32.9% (inactive),95.7,-8.9% (inactive),124,-0.473 (inactive),4.5e-06 (inactive),0.00285 (inactive),8.56% (inactive),22.1% (inactive)
CC(C)(C)NC(=O)COC(=O)c1snc(C(=O)NC2CCCCC2)c1N,236,13.3% (inactive),3.3% (inactive),99.5,-55.6% (inactive),96.2,-0.586 (inactive),2.8e-05 (inactive),0.00501 (inactive),9.79% (inactive),-26% (inactive)
CCOC(=O)CCNC(=O)Nc1ccc2nc(C)n(Cc3ccccc3Cl)c(=O)c2c1,623,1.4% (inactive),-9.2% (inactive),89.5,-33.8% (inactive),104,-0.366 (inactive),1.6e-05 (inactive),0.00472 (inactive),1.46% (inactive),-9.46% (inactive)
COc1ccc(NC(=O)NCCN2C(=O)C3C4C=CC(C4)C3C2=O)cc1 (stereo not drawn),572,-0.8% (inactive),0.8% (inactive),75.5,-25.1% (inactive),110,-0.54 (inactive),-3.1e-05 (inactive),0.00569 (inactive),-29.6% (inactive),-73.3% (inactive)
COc1ccc(CCNC(=O)C2CCCN(c3nn4c(=O)cc(C)nc4s3)C2)cc1OC (stereo not drawn),371,-4% (inactive),10.8% (inactive),94.9,-9% (inactive),100,-0.403 (inactive),-5.9e-05 (inactive),0.0045 (inactive),19.7% (inactive),16.7% (inactive)
Cc1cc(NC(=O)CCCC(=O)Nc2ccc(F)cc2)no1,423,-10.5% (inactive),13.2% (inactive),72.2,-43% (inactive),107,-0.477 (inactive),9.1e-07 (inactive),0.0057 (inactive),5.46% (inactive),34.4% (inactive)
Cc1c[nH]c2cccc(OCC(O)CNC(C)(C)C)c12 (stereo not drawn),324,-1.6% (inactive),15.3% (inactive),95.2,-4.9% (inactive),123,-0.454 (inactive),1.3e-05 (inactive),0.00547 (inactive),12.1% (inactive),27.1% (inactive)
CCOc1ccc(NC(=O)CCN2CCN(c3ccccc3)CC2)cc1,696,-6.4% (inactive),8.3% (inactive),101,-44.6% (inactive),105,-0.261 (inactive),-1.2e-05 (inactive),0.00485 (inactive),20.2% (inactive),16.6% (inactive)
CCOc1cc2oc(=O)c3c(c2cc1Cl)CCC3,400,-2.6% (inactive),5.2% (inactive),104,-24.1% (inactive),106,-0.482 (inactive),1.7e-05 (inactive),0.00626 (inactive),-5.28% (inactive),-30.2% (inactive)
COCCNC(=O)CN1CCN(Cc2cccc(Cl)c2)C1=O,752,-11.6% (inactive),28.6% (inactive),69.7,-47.9% (inactive),125,-0.536 (inactive),-4.6e-05 (inactive),0.00677 (inactive),6.1% (inactive),16.8% (inactive)
CC(=O)N1c2c(cc(Br)cc2S(=O)(=O)NCC2COc3ccccc3O2)CC1C (stereo not drawn),651,-0.5% (inactive),19.1% (inactive),104,-47.6% (inactive),116,-0.53 (inactive),-7.4e-05 (inactive),0.00624 (inactive),13.1% (inactive),10.4% (inactive)
Cc1ccc2cc(CN(CC3CCCO3)S(=O)(=O)c3ccc4c(c3)OCCO4)c(=O)[nH]c2c1C (stereo not drawn),478,2.4% (inactive),8.6% (inactive),110,-42.1% (inactive),135,-0.391 (inactive),-8.2e-06 (inactive),0.00544 (inactive),3.97% (inactive),-19.6% (inactive)
O=C(Nc1ccc(S(=O)(=O)N2CCc3ccccc32)cc1)c1ccc2c(c1)OCO2,307,-10% (inactive),14.7% (inactive),95.5,5.1% (inactive),83.2,-0.603 (inactive),-1.6e-05 (inactive),0.0108 (inactive),-3.74% (inactive),-67.6% (inactive)
COCCNC(=O)CCCCCN1C(=O)CCC1=O,221,-7.7% (inactive),-8.5% (inactive),85.3,25.1% (inactive),71.9,-0.595 (inactive),-5.1e-05 (inactive),0.00625 (inactive),11.6% (inactive),24.9% (inactive)
COC(=O)c1ccccc1S(=O)(=O)N(CCCO)Cc1cc2c(C)ccc(C)c2[nH]c1=O,688,-5.1% (inactive),-9% (inactive),108,-55.4% (inactive),120,-0.501 (inactive),6.1e-06 (inactive),0.00564 (inactive),2.69% (inactive),27.6% (inactive)
O=C(CN1CCN(c2nc(-c3ccccc3)cs2)CC1)Nc1ccc2c(c1)OCO2,529,-11.3% (inactive),-0.3% (inactive),106,-77.7% (inactive),146,-0.518 (inactive),1.7e-05 (inactive),0.00563 (inactive),-2.24% (inactive),-3.31% (inactive)
CC(=O)c1c(C)nn(CC(O)COc2ccc3c(c2)CCC3)c1C (stereo not drawn),751,-4.3% (inactive),7.3% (inactive),97.4,-169% (inactive),126,-0.435 (inactive),4e-05 (inactive),0.00662 (inactive),-13.5% (inactive),-41.8% (inactive)
Cc1ccc(CNC(=O)C2CCN(S(=O)(=O)c3cccs3)CC2)o1,296,-3.4% (inactive),11.2% (inactive),76.7,-23.9% (inactive),103,-0.617 (inactive),-3.4e-05 (inactive),0.00605 (inactive),7.81% (inactive),5.31% (inactive)
O=C(CN(Cc1ccc(F)cc1)C(=O)Cn1nnc2ccccc21)NCC1CCCO1 (stereo not drawn),438,-6.8% (inactive),5.8% (inactive),107,-33% (inactive),84,-0.434 (inactive),7.2e-05 (inactive),0.00612 (inactive),13.2% (inactive),26.1% (inactive)
CC1=C(C(=O)Nc2ccccc2C)C(c2ccc(C)o2)N2C(=O)CSC2=N1 (stereo not drawn),642,-16.7% (inactive),0% (inactive),106,-5.9% (inactive),95.6,-0.44 (inactive),-1.8e-05 (inactive),0.00436 (inactive),16.5% (inactive),21.5% (inactive)
O=C(NCCN1CCOCC1)c1ccc2c(c1)N(Cc1ccccc1F)C(=O)CS2,591,5.8% (inactive),6% (inactive),67.6,-51.7% (inactive),111,-0.456 (inactive),-2e-06 (inactive),0.00607 (inactive),9.96% (inactive),22.6% (inactive)
